92 compounds from PubChem BioAssay AID2716 (Broad Institute, 2010) can be followed below.

Where “and” joins values, the source holds several entries; their conditions need not be identical. Equal entries are not always repeated. Screen size: about 320,000 compounds; about 3,300 (1%) were called active. Shown is part of a subset that was picked to be rich in actives. A number with no mark means an inactive call.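 Rule for the calls: active = every valid replicate shows activation above 250% relative to neutral control wells; inactive = the rest, any valid replicate at or below 250%.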

The test in a line: yeast Mot1-301 growth rescue at high temperature, primary screen, SUMOylation pathway inhibitor project, S. cerevisiae, ATP luminescence, 38.5C (AID 2716).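 Note: OY570 slx delta 5 strain wells were the positive control but not used for scaling.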 The following applies: S. cerevisiae Mot1-301 growth rescue, at 18.8 µM, stronger effect = higher value, percent above DMSO median, 100 means doubled.
`COC(=O)Cn1cc(/C=C/[N+](=O)[O-])c2ccccc21`: the growth rescue was 5.69%. As for `COc1ccc(Cl)cc1-n1c(C)cc(C(=O)OCC(=O)N2CC(=O)Nc3ccccc32)c1C`, the growth rescue is -14.8%. The same measure for `Cc1cc(C)c2c(Cn3ccnc3)cc(=O)oc2c1`: 620% (active); for `O=C(/C=C/c1cnc2ccccc2n1)NC1CCCCCC1`: 26.5%. The same measure for `CC(=O)c1ccc(N2CCN(C(=O)c3ccc4nc[nH]c4c3)CC2)cc1`: 10.1%; for `Cc1ccc(NC(=O)CCC(=O)N/N=C/c2ccco2)c(C)c1`: -4.26%; for `COc1cccc(NC(=O)c2ccc(Cn3cc([N+](=O)[O-])cn3)o2)c1`: -22.4%. Next, `O=C(Nc1ccccn1)C1CCN(S(=O)(=O)c2ccc3c(c2)OCCO3)CC1`: -4.76%. With `CCc1cc(-c2nnc(SCC(=O)NC3CC3)n2C)cs1`, the growth rescue was -5.06%. Regarding `COC(=O)C1C(=O)CC(C)(O)C(C(=O)OC)C1c1ccc2c(c1)OCO2` (configuration not stated), the growth rescue is -11.2%. As to `Cc1cccc(N(C(=O)c2ccc(CN3CCOCC3)o2)C(C(=O)NC2CCCCC2)c2ccc(F)cc2)c1` (configuration not stated), the growth rescue was 647% (active). Turning to `CC(C)(C)c1cc(C(=O)NN)n(Cc2ccc(Cl)cc2Cl)n1`, the growth rescue was 207%.

In the case of `Cc1ccc(Nc2cc(C)nc3c(C)ccc([N+](=O)[O-])c23)cc1`, the growth rescue is 888% (active). With `Cc1cccn2c(=O)c3cc(C(=O)NCC4CCCO4)c(=N)n(Cc4ccc(F)cc4)c3nc12` (configuration not stated), the growth rescue is -5.43%. On to `COc1ccc(NC(=O)COC(=O)Cn2c(C)nc3ccccc32)cc1OC`, for which the growth rescue was -5.7%. Next, `COc1cccc(/C=N/NC(=O)C(=O)N2CCCC2)c1`: 11%; `Cc1ccc(S(=O)(=O)C2(S(=O)(=O)c3ccc(C)cc3)CCCC2)cc1`: -9.93%; `Cc1ccc(NC(=O)COC(=O)CN2CCCCCC2=O)c(C)c1`: 2.83%. Next, `CCn1c(SCC(=O)N/N=C/c2ccccc2OCC(=O)O)nnc1-c1ccc(C(C)(C)C)cc1`: 746% (active); `COc1cccc(OC)c1C(=O)Nc1ccc(Cc2ccncc2)cc1`: 12.2%.

Regarding `O=C(c1ccc(F)cc1)c1c[nH]c(C(=O)NCc2cccnc2)c1`, the growth rescue was -16%.

Consider `COc1ccc(CCC(=O)c2ccc(OC)cc2)cc1`, for which the growth rescue was 34.5%. The same measure for `CCN1CCCC1CNC(=O)c1cc2c(=O)n(C)c3ccccc3c2n1C` (configuration not stated): -15.2%; for `Cc1cn(C)c(=O)n(C)c1=O`: 274%; for `COc1ccc(N(CC(=O)Nc2cc(OC)ccc2OC)S(=O)(=O)c2c(C)noc2C)cc1`: 0.112%. The same measure for `CCOc1cc(/C=N/O)cc(Br)c1OC`: 341% (active); for `Cc1ccc(N(C(=O)c2ccc(CN3CCOCC3)o2)C(C(=O)NCCC(C)C)c2cccs2)c(C)c1` (configuration not stated): -1.16%; for `Cc1nc2ccc(NC(=O)c3cccc(S(=O)(=O)N4CCOCC4)c3)cc2s1`: -14.6%. `COc1cc(/C=N/O)cc(Br)c1OCc1cccc(Cl)c1`: the growth rescue is -7.89%. `CN(CCO)c1ccc(/C=N/Nc2nncc3ccccc23)cc1`: the growth rescue is 20.6%. With `Cc1c(Cl)cccc1NC(=O)CCC(=O)N/N=C/c1ccco1`, the growth rescue was 2.23%. On to `Cc1nccn1CCC1CCCCN1C(=O)CCc1nnc(-c2ccsc2)o1` (configuration not stated), for which the growth rescue is -11.6%. In the case of `Cc1nc2ccc(C(=O)N(C)CC3CCCN(CCc4ccc(Cl)cc4)C3)cc2[nH]1` (configuration not stated), the growth rescue is 3.97%. For the compound `CCCNC(=O)CCn1cc(-c2ccc(OC)cc2)nc1CCN`, the growth rescue is -5.76%. On to `CCCN=C1NC(=O)C(CC(=O)NCCc2ccc(OC)c(OC)c2)S1` (configuration not stated), for which the growth rescue is 536% (active). Take `COC(=O)c1cc2nc(-c3ccccc3)cc(C(F)(F)F)n2n1`: the growth rescue is 295% (active).

For the compound `O=C1OCC2=C1C(c1ccccc1)CC(=O)N2c1cccc(F)c1` (configuration not stated), the growth rescue was 4.11%. Next, `Cc1cccc(N2CCN(S(=O)(=O)c3ccc4[nH]c(=O)c(=O)[nH]c4c3)CC2C)c1` (configuration not stated): 2.34%. Turning to `Cc1ccc(C)c(S(=O)(=O)Nc2cccc(-n3cnnn3)c2)c1`, the growth rescue was -7.94%.

For `Cc1ccc(CSCC(=O)N(C)CC(=O)Nc2cccc(F)c2)cc1`, the growth rescue was -8.64%. For the compound `Cc1cc(C)cc(NC(=O)C2CCCN(S(=O)(=O)c3ccc4[nH]c(=O)ccc4c3)C2)c1` (configuration not stated), the growth rescue was 2800% (active).

As to `Cc1csc(NC(=S)Nc2cccc(Cl)c2)n1`, the growth rescue was 817% (active).

With `Cc1ccc(Cn2c(SCC(=O)N/N=C/c3ccccc3OCC(=O)O)nc3ccccc32)cc1`, the growth rescue was 29.2%. As for `CC(CCc1ccccc1)NC(=O)COC(=O)c1ccc(F)cc1` (configuration not stated), the growth rescue was 11.7%. For `COc1cccc(NC(=O)CC2C(=O)NCCN2C(=S)Nc2ccc(F)cc2)c1` (configuration not stated), the growth rescue is 3.83%. Turning to `O=C1CC2(CCN(C(=O)COc3ccc(F)cc3)CC2)Oc2ccccc21`, the growth rescue was 269% (active). For the compound `C/C(CC(=O)NC(C)c1ccccc1)=N\NC(N)=S` (configuration not stated), the growth rescue was 317% (active). `O=C(NCc1ccc(Cl)cc1)C(=O)NCC1CCCN1S(=O)(=O)c1cccs1` (configuration not stated): the growth rescue was -0.245%. Regarding `O=C(Nc1cccc(F)c1)NC1CCCCCCC1`, the growth rescue was 2.77%. The same measure for `COC(=O)CCSc1nccn1Cc1ccccc1`: -6.82%. Next, `CC(C)n1c(O)c(N=Nc2ccccn2)c2ccccc21`: 421% (active).

`Cn1c(C(=O)NCCc2ccsc2)cc2c(=O)n(C)c3ccccc3c21`: the growth rescue is 385% (active).

Turning to `COc1ccccc1/C=C/C(=O)NC(=S)N1CCOCC1`, the growth rescue is 413% (active). The same measure for `CO/N=C(\C(=O)N[C@@H]1C(=O)N2C(C(=O)O)=C(COC(C)=O)CS[C@H]12)c1csc(N)n1` (stereo in doubt): -1.64% and 233%; for `CN1C(=O)CC(c2ccccc2)C1=O` (configuration not stated): 8.06%. For the compound `Cc1ccc(-c2cc(C(F)(F)F)n3ncc(C(=O)N4CCCCC4c4cccnc4)c3n2)cc1` (configuration not stated), the growth rescue was -2.2%. The same measure for `O=C(Nc1ccc(-n2ccnc2P(=O)(O)c2ccccc2)cc1)c1ccccc1Br`: 46.7%; for `Cc1cc(C)n(CCC(=O)N2CCN(S(=O)(=O)c3ccc(C)c(C)c3)CC2)n1`: 315% (active); for `CC1CC2=C(CC1/C=N/NC(N)=S)C(C)(C)CCC2` (configuration not stated): 94.7%. For `Cc1ccc(C(=O)N/C(=C\c2ccc(F)cc2)C(=O)NCCN2CCOCC2)cc1`, the growth rescue was 49.4%. The same measure for `COc1ccc(C(=O)COC(=O)Cn2cnc3c2c(=O)n(C)c(=O)n3C)c(OC)c1`: -7.8%. Next, `O=C(Nc1ccccn1)C1CCN(S(=O)(=O)c2ccccc2)CC1`: -0.505%. For `O=C(NC1CCCC1)C(c1ccc(N2CCOCC2)cc1)N(C(=O)c1ccco1)c1ccccc1F` (configuration not stated), the growth rescue was 95.4%.

With `Cc1ccc2c(c1)C(O)(CC(=O)c1cccc(-n3cccc3)c1)C(=O)N2` (configuration not stated), the growth rescue was -2.84%. Next, `CCn1c(SCC(=O)Nc2ccc(S(=O)(=O)Nc3onc(C)c3C)cc2)nnc1-c1ccccc1`: 8.66%; `Oc1c(Cl)cc(Cl)c(Cl)c1Cc1c(O)c(Cl)cc(Cl)c1Cl`: 482% (active) and 481% (active); `O=C(COc1ccc2c3c(c(=O)oc2c1)CCCC3)NCC(O)c1ccccc1` (configuration not stated): 1.8%. Regarding `Cc1cccc(C(=O)Nc2ccccc2N2CCN(c3ccc(F)cc3)CC2)c1`, the growth rescue was 0.874%. The same measure for `Cc1cc(C)cc(Oc2c(C(F)(F)F)oc3cc(OCC(=O)O)ccc3c2=O)c1`: -7.69%; for `COc1cc(NC(=O)CN(C)S(=O)(=O)c2ccc3nc(C)sc3c2)cc(OC)c1`: -12.8%; for `CCC(C(=O)NC1CCCCC1)N(C(=O)c1snc(C(N)=O)c1N)c1ccc(OC)cc1OC` (configuration not stated): -10.5%. On to `Fc1ccccc1-c1cc2cc3c(cc2cn1)OCO3`, for which the growth rescue was 579% (active). In the case of `COc1cccc(CNCc2ccc3c(c2)OCO3)c1`, the growth rescue is -12.1%.

With `Cn1c(=O)c2c(ncn2CCc2ccccc2)n(C)c1=O`, the growth rescue was 43.8%. In the case of `CCOc1ccc(-c2cn(S(=O)(=O)c3cccc4nsnc34)nc2N)cc1`, the growth rescue was 8.29%. Consider `COc1ccc(/C=N/OCc2ccccc2C#N)c(OC)c1`, for which the growth rescue is 31.4%. Next, `Oc1oc(-c2ccccc2Br)nc1/C=N/c1ccccn1`: 15.4%.

Regarding `C=Cc1ccc(C(=O)N2CCCC(CCC(=O)N3CCN(c4ccccn4)CC3)C2)cc1` (configuration not stated), the growth rescue is -28.8%.

With `Cc1ccc(S(=O)(=O)N(CC(=O)NCCSC2CCCCC2)c2ccccc2F)cc1`, the growth rescue is 1.9%. With `Clc1ccc(Nc2ccc3ccccc3n2)cc1`, the growth rescue is 30.7%. The same measure for `COc1ccc(Cc2nnc(SCC(=O)Nc3ccc(C)c(Cl)c3)[nH]c2=O)cc1`: 60.7%; for `Nc1c(N(CCCO)C(=O)C2CCCC2)c(=O)[nH]c(=O)n1Cc1ccccc1`: 103%.

As to `COc1ccc(CCNC(=O)COC(=O)C2CC2C)cc1` (configuration not stated), the growth rescue is 4.29%. The same measure for `CC(C)c1cc(C(=O)O)n[nH]1`: -2.94%. The same measure for `CCN(CC)c1ccc(NC(=O)C2CCC(CNc3c(N4CCCC4)c(=O)c3=O)CC2)c(C)c1` (configuration not stated): 6.64%. Next, `COc1cc2ccccc2cc1C(=O)Nc1ccc(N2CCOCC2)cc1`: 4.29%. For the compound `CCNC(=O)CC1C(=O)N(c2ccc(F)cc2)C(=O)N1Cc1cccs1` (configuration not stated), the growth rescue is -6.29%.

For `O=C(c1cccc(F)c1)N1CCC(O)(c2cccnc2)CC1`, the growth rescue is 16%.

As for `O=C(CCCCCN1C(=O)c2cccc3cccc(c23)C1=O)NCc1ccco1`, the growth rescue is -8.72%. The same measure for `CCC(CC)C(=O)Nc1ccc(S(=O)(=O)Nc2nccs2)cc1`: 441% (active); for `C=Cn1c(C(=O)O)ccc1-c1ccc(OC)cc1`: 6.91%; for `O=S(=O)(c1ccc(SCc2ccc(Br)cc2)nc1)N1CCOCC1`: 0.526%.
